From PubChem BioAssay AID1159580 (chemical genetic matrix, 2015)
About 2,000 (36%) of roughly 5,500 compounds were called active. Not shown: some 18% with an inconclusive outcome. This is one part of the list. A number with no mark means an inactive call. No stated cut-off is given here; in the data, active means normalized growth mostly below about 0.91 (no sharp cut-off); inconclusive means no clear call, values can overlap the other calls; inactive means mostly above about 0.92.

Assay: chemical genetic growth profiling, strain panel (AID 1159580);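 further: tested at 20 µM; growth read once vehicle control cultures reached saturation at 30 °C; 1 = growth at the plate median or of vehicle wells; lower values mean less growth of the strain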
Conditions: S. cerevisiae deletion strains, growth OD

## COc1ccc(-c2cc(=O)c3ccccc3o2)cc1OC
Locus YAL013W, strain DEP1, hits give low values
  normalized growth: 1.01
Locus YAL021C, strain ccr4, hits give low values
  normalized growth: 0.942
Locus YAL026C, strain drs2, hits give low values
  normalized growth: 0.838 (active)
Locus YAL030W, strain snc1, hits give low values
  normalized growth: 0.91 (active)
Locus YBL061C, strain skt5, hits give low values
  normalized growth: 0.898 (active)
Locus YBR009C, strain hhf1, hits give low values
  normalized growth: 0.772 (active)
Locus YBR021W, strain FUR4, hits give low values
  normalized growth: 0.896
Locus YBR023C, strain chs3, hits give low values
  normalized growth: 0.842 (active)
Locus YBR171W, strain sec66, hits give low values
  normalized growth: 0.917
Locus YBR229C, strain ROT2, hits give low values
  normalized growth: 1.04
Locus YBR231C, strain swc5, hits give low values
  normalized growth: 0.83 (active)
Locus YBR279W, strain paf1, hits give low values
  normalized growth: 0.9 (active)
Locus YCL011C, strain gbp2, hits give low values
  normalized growth: 0.824 (active)
Locus YCL016C, strain dcc1, hits give low values
  normalized growth: 0.871 (active)
Locus YCL029C, strain bik1, hits give low values
  normalized growth: 0.974
Locus YCL061C, strain MRC1, hits give low values
  normalized growth: 0.904 (active)
Locus YCL069W, strain vba3, hits give low values
  normalized growth: 0.921 (active)
Locus YCR088W, strain abp1, hits give low values
  normalized growth: 0.929
Locus YDL005C, strain med2, hits give low values
  normalized growth: 0.919
Locus YDL035C, strain GPR1, hits give low values
  normalized growth: 0.824 (active)
Locus YDL040C, strain nat1, hits give low values
  normalized growth: 0.939
Locus YDL074C, strain BRE1, hits give low values
  normalized growth: 0.981
Locus YDL101C, strain DUN1, hits give low values
  normalized growth: 1.02
Locus YDL185W, strain tfp1, hits give low values
  normalized growth: 1.03
Locus YDL192W, strain arf1, hits give low values
  normalized growth: 0.989
Locus YDR001C, strain nth1, hits give low values
  normalized growth: 0.93
Locus YDR069C, strain doa4, hits give low values
  normalized growth: 0.897 (active)
Locus YDR101C, strain arx1, hits give low values
  normalized growth: 0.95
Locus YDR137W, strain rgp1, hits give low values
  normalized growth: 0.681 (active)
Locus YDR150W, strain NUM1, hits give low values
  normalized growth: 1.05
Locus YDR159W, strain sac3, hits give low values
  normalized growth: 0.904
Locus YDR162C, strain NBP2, hits give low values
  normalized growth: 1.01
Locus YDR195W, strain ref2
  normalized growth: 1.13
Locus YDR297W, strain sur2, hits give low values
  normalized growth: 0.927
Locus YDR318W, strain mcm21, hits give low values
  normalized growth: 0.999
Locus YDR334W, strain swr1, hits give low values
  normalized growth: 0.922
Locus YDR335W, strain msn5, hits give low values
  normalized growth: 0.925
Locus YDR388W, hits give low values
  normalized growth: 1.01
Locus YDR392W, strain spt3, hits give low values
  normalized growth: 0.41 (active)
Locus YDR502C, strain sam2, hits give low values
  normalized growth: 0.925
Locus YEL003W, strain gim4, hits give low values
  normalized growth: 0.9 (active)
Locus YEL037C, strain rad23, hits give low values
  normalized growth: 0.872 (active)
Locus YEL061C, strain CIN8 (second series), hits give low values
  normalized growth: 0.913 (active)
Locus YEL061C, strain CIN8, hits give low values
  normalized growth: 1.03
Locus YER015W, strain faa2, hits give low values
  normalized growth: 0.932
Locus YER016W, strain bim1, hits give low values
  normalized growth: 0.933
Locus YER110C, hits give low values
  normalized growth: 1.04
Locus YER111C, strain swi4, hits give low values
  normalized growth: 0.913
Locus YER155C, strain BEM2 (second series), hits give low values
  normalized growth: 0.381 (active)
Locus YER155C, strain BEM2, hits give low values
  normalized growth: 1.07
Locus YER167W, strain BCK2, hits give low values
  normalized growth: 1.05
Locus YFR010W, strain ubp6, hits give low values
  normalized growth: 0.889 (active)
Locus YGL078C, strain dbp3, hits give low values
  normalized growth: 0.869 (active)
Locus YGL086W, strain mad1, hits give low values
  normalized growth: 0.982
Locus YGL167C, strain pmr1, hits give low values
  normalized growth: 0.878 (active)
Locus YGL173C, strain kem1, hits give low values
  normalized growth: 0.897 (active)
Locus YGL227W, strain vid30, hits give low values
  normalized growth: 0.912 (active)
Locus YGL240W, strain doc1, hits give low values
  normalized growth: 0.772 (active)
Locus YGL248W, strain PDE1, hits give low values
  normalized growth: 0.97
Locus YGL253W, strain hxk2, hits give low values
  normalized growth: 0.718 (active)
Locus YGR135W, strain pre9, hits give low values
  normalized growth: 0.955
Locus YGR252W, strain gcn5, hits give low values
  normalized growth: 0.819
Locus YHR013C, strain ard1, hits give low values
  normalized growth: 0.789 (active)
Locus YHR027C, strain rpn1, hits give low values
  normalized growth: 0.93
Locus YHR030C, strain SLT2, hits give low values
  normalized growth: 1.06
Locus YHR079C, strain IRE1 (second series), hits give low values
  normalized growth: 1.03
Locus YHR094C, strain hxt1, hits give low values
  normalized growth: 1.03
Locus YHR129C, strain ARP1, hits give low values
  normalized growth: 1.03
Locus YHR142W, strain chs7, hits give low values
  normalized growth: 0.683 (active)
Locus YHR200W, strain rpn10, hits give low values
  normalized growth: 1.03
Locus YIL066C, strain RNR3, hits give low values
  normalized growth: 1.01
Locus YIL073C, strain SPO22, hits give low values
  normalized growth: 0.925
Locus YIL125W, strain kgd1, hits give low values
  normalized growth: 0.976
Locus YIR030C, strain dcg1, hits give low values
  normalized growth: 1.02
Locus YJL092W, strain hpr5, hits give low values
  normalized growth: 0.923
Locus YJL095W, strain BCK1 (second series), hits give low values
  normalized growth: 0.823 (active)
Locus YJL095W, strain BCK1, hits give low values
  normalized growth: 0.973
Locus YJL115W, strain asf1, hits give low values
  normalized growth: 0.928
Locus YJL129C, strain trk1, hits give low values
  normalized growth: 0.901
Locus YJL134W, strain LCB3, hits give low values
  normalized growth: 1.05
Locus YJL154C, strain vps35, hits give low values
  normalized growth: 0.938
Locus YJL164C, strain tpk1, hits give low values
  normalized growth: 0.855 (active)
Locus YJL166W, strain qcr8, hits give low values
  normalized growth: 0.824 (active)
Locus YJL168C, strain set2, hits give low values
  normalized growth: 1.03
Locus YJL187C, strain SWE1 (second series), hits give low values
  normalized growth: 0.982
Locus YJL187C, strain SWE1, hits give low values
  normalized growth: 0.913 (active)
Locus YJR043C, strain POL32, hits give low values
  normalized growth: 0.979
Locus YJR075W, strain HOC1, hits give low values
  normalized growth: 1.03
Locus YKL009W, strain mrt4, hits give low values
  normalized growth: 0.801 (active)
Locus YKL068W, hits give low values
  normalized growth: 1.03
Locus YKL085W, strain MDH1 (second series), hits give low values
  normalized growth: 1.03
Locus YKL085W, strain MDH1, hits give low values
  normalized growth: 1.03
Locus YKL160W, strain elf1, hits give low values
  normalized growth: 0.862 (active)
Locus YKL190W, strain CNB1, hits give low values
  normalized growth: 1.03
Locus YKR001C, strain vps1, hits give low values
  normalized growth: 0.96
Locus YKR026C, strain gcn3, hits give low values
  normalized growth: 0.93
Locus YKR091W, strain srl3, hits give low values
  normalized growth: 0.935
Locus YLL001W, strain dnm1, hits give low values
  normalized growth: 0.874 (active)
Locus YLL026W, hits give low values
  normalized growth: 0.899 (active)
Locus YLL041C, strain sdh2, hits give low values
  normalized growth: 0.941
Locus YLR027C, strain aat2, hits give low values
  normalized growth: 0.926
Locus YLR039C, strain RIC1, hits give low values
  normalized growth: 0.963
Locus YLR058C, strain SHM2, hits give low values
  normalized growth: 1.01
Locus YLR102C, strain apc9, hits give low values
  normalized growth: 1.03
Locus YLR221C, strain rsa3, hits give low values
  normalized growth: 0.872 (active)
Locus YLR258W, strain gsy2, hits give low values
  normalized growth: 0.859 (active)
Locus YLR262C, strain YPT6 (second series), hits give low values
  normalized growth: 0.728 (active)
Locus YLR262C, strain YPT6, hits give low values
  normalized growth: 0.875
Locus YLR268W, strain sec22, hits give low values
  normalized growth: 0.936
Locus YLR320W, strain mms22, hits give low values
  normalized growth: 0.597 (active)
Locus YLR330W, strain CHS5, hits give low values
  normalized growth: 1.04
Locus YLR342W, strain FKS1 (second series), hits give low values
  normalized growth: 0.873
Locus YLR342W, strain FKS1, hits give low values
  normalized growth: 0.904 (active)
Locus YLR357W, strain rsc2, hits give low values
  normalized growth: 0.948
Locus YLR370C, strain arc18, hits give low values
  normalized growth: 0.894 (active)
Locus YLR371W, strain rom2, hits give low values
  normalized growth: 1.04
Locus YLR384C, strain iki3, hits give low values
  normalized growth: 0.935
Locus YLR418C, strain cdc73, hits give low values
  normalized growth: 0.918
Locus YML016C, strain PPZ1, hits give low values
  normalized growth: 1.05
Locus YML032C, strain rad52, hits give low values
  normalized growth: 0.96
Locus YML120C, strain ndi1, hits give low values
  normalized growth: 0.837 (active)
Locus YML124C, strain tub3, hits give low values
  normalized growth: 1.04
Locus YMR058W, strain fet3, hits give low values
  normalized growth: 0.852 (active)
Locus YMR078C, strain ctf18, hits give low values
  normalized growth: 1.02
Locus YMR125W, strain sto1, hits give low values
  normalized growth: 0.795 (active)
Locus YMR129W, hits give low values
  normalized growth: 0.945
Locus YMR205C, strain PFK2, hits give low values
  normalized growth: 0.768 (active)
Locus YMR223W, strain ubp8, hits give low values
  normalized growth: 0.99
Locus YMR231W, strain pep5, hits give low values
  normalized growth: 0.946
Locus YMR307W, strain GAS1, hits give low values
  normalized growth: 0.955
Locus YNL067W, strain RPL9B, hits give low values
  normalized growth: 0.969
Locus YNL071W, strain lat1, hits give low values
  normalized growth: 0.665 (active)
Locus YNL209W, strain ssb2, hits give low values
  normalized growth: 0.936
Locus YNL233W, strain BNI4, hits give low values
  normalized growth: 1.02
Locus YNL248C, strain rpa49, hits give low values
  normalized growth: 0.884 (active)
Locus YNL250W, strain rad50, hits give low values
  normalized growth: 0.993
Locus YNL271C, strain bni1, hits give low values
  normalized growth: 0.995
Locus YNL298W, strain CLA4, hits give low values
  normalized growth: 0.934
Locus YNL307C, strain MCK1, hits give low values
  normalized growth: 1.02
Locus YNL322C, strain KRE1 (second series), hits give low values
  normalized growth: 0.953
Locus YNR049C, strain mso1, hits give low values
  normalized growth: 0.916 (active)
Locus YNR052C, strain pop2, hits give low values
  normalized growth: 0.918
Locus YOL006C, strain TOP1, hits give low values
  normalized growth: 0.93
Locus YOL012C, strain htz1
  normalized growth: 1.9
Locus YOL147C, strain pex11, hits give low values
  normalized growth: 1.03
Locus YOR001W, strain rrp6, hits give low values
  normalized growth: 0.864 (active)
Locus YOR061W, strain CKA2, hits give low values
  normalized growth: 1.02
Locus YOR069W, strain VPS5, hits give low values
  normalized growth: 1.02
Locus YOR070C, strain gyp1, hits give low values
  normalized growth: 0.901 (active)
Locus YOR080W, strain dia2, hits give low values
  normalized growth: 0.928
Locus YOR083W, strain WHI5, hits give low values
  normalized growth: 0.862 (active)
Locus YOR106W, strain vam3, hits give low values
  normalized growth: 0.806 (active)
Locus YOR136W, strain idh2, hits give low values
  normalized growth: 1.02
Locus YOR144C, strain elg1, hits give low values
  normalized growth: 0.994
Locus YOR184W, strain ser1, hits give low values
  normalized growth: 0.802 (active)
Locus YOR265W, strain rbl2, hits give low values
  normalized growth: 0.935
Locus YOR270C, strain vph1, hits give low values
  normalized growth: 0.539 (active)
Locus YOR290C, strain snf2, hits give low values
  normalized growth: 0.734 (active)
Locus YOR316C, strain cot1, hits give low values
  normalized growth: 1.03
Locus YPL051W, strain arl3, hits give low values
  normalized growth: 0.854 (active)
Locus YPL078C, strain atp4, hits give low values
  normalized growth: 0.825 (active)
Locus YPL106C, strain sse1, hits give low values
  normalized growth: 0.788 (active)
Locus YPL240C, strain hsp82, hits give low values
  normalized growth: 0.923 (active)
Locus YPR119W, strain clb2, hits give low values
  normalized growth: 1.04
Locus YPR141C, strain kar3, hits give low values
  normalized growth: 1.04
Locus YPR163C, strain tif3, hits give low values
  normalized growth: 0.993
Locus YPR167C, strain met16, hits give low values
  normalized growth: 1.02
Strain wtn01, hits give low values
  normalized growth: 0.93
